Calls of active or inactive are those of the source. Unless noted, how the calls were made is not given here.
How the values were obtained:
[1] = A549 cell viability effects, profiling panel, calcein-AM fluorescence, 48 h, basal (AID 1162); conditions: higher = more signal; further: test concentration not given here
[2] = adipocyte viability effects, profiling panel, cell-based, 3T3-L1 adipocytes, calcein-AM fluorescence, 48 h, basal (AID 1163); conditions: 3T3-L1 adipocytes viability, higher = more signal; further: test concentration not given here
[3] = HepG2 cell viability effects, profiling panel, calcein-AM fluorescence, 48 h, basal (AID 1164); conditions: higher = more signal; further: test concentration not given here
[4] = MM1S cell viability effects, profiling panel, calcein-AM fluorescence, 48 h, basal (AID 1165); conditions: higher = more signal;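 further: viability of MM1S multiple myeloma cells under basal unstimulated conditions; test concentration not given here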
[5] = basal RPMI8226 viability, no added stimulus, profiling panel, cell-based, calcein-AM fluorescence, 48 h, PK04 Diversity Set (AID 1166); conditions: RPMI8226 myeloma viability, higher = more signal;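 further: cells grown under basal conditions without added stimulus; test concentration not given here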
[6] = basal HepG2 mitochondrial membrane potential changes, profiling panel, cell-based, JC-1 fluorescence, 24 h, 100 nL compound (AID 1167); conditions: higher = more signal; further: test concentration not given here
[7] = basal 3T3-L1 adipocyte mitochondrial potential changes, profiling panel, cell-based, JC-1 fluorescence, 3T3-L1 adipocytes, 24 h, 100 nL compound (AID 1168); conditions: JC-1 mitochondrial fluorescence, higher = more signal, called active from +8 up or from −8 down; further: test concentration not given here
[8] = basal RPMI8226 mitochondrial membrane potential changes, profiling panel, cell-based, JC-1 fluorescence, 24 h, 100 nL compound (AID 1169); conditions: RPMI8226 myeloma, JC-1 mitochondrial potential fluorescence, higher = more signal; further: test concentration not given here
[9] = basal MM1S mitochondrial membrane potential changes, profiling panel, cell-based, JC-1 fluorescence, 24 h, 100 nL compound (AID 1170); conditions: higher = more signal; further: test concentration not given here
[10] = A549 lung cancer cell viability effects, profiling panel, resazurin fluorescence, 24 h, PK04 Diversity Set (AID 1171); conditions: higher = more signal, called active from +8 up or from −8 down; further: test concentration not given here
[11] = HepG2 liver cancer cell viability effects, profiling panel, resazurin fluorescence, 24 h, PK04 Diversity Set (AID 1172); conditions: higher = more signal; further: test concentration not given here
[12] = basal S. cerevisiae growth modulation, no modifier, primary screen, OD600, strain BY4716, 24 h, basal condition (AID 1173); conditions: OD600, 24 h, higher = more signal, called active from +8 up or from −8 down
[13] = MM1S myeloma cell viability, profiling panel, resazurin fluorescence, basal, 24 h, PK04 Diversity Set (AID 1174); conditions: higher = more signal, called active from +8 up or from −8 down;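 further: MM1S multiple myeloma cell line; test concentration not given here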
[14] = target: Dihydroorotate dehydrogenase (quinone), mitochondrial (Plasmodium falciparum (isolate 3D7)) (UniProt Q08210); test: PfDHODH enzyme inhibitors, primary screen, biochemical, C-terminal His tag, absorbance 600 nm (AID 1175); conditions: DCIP absorbance 600 nm, higher = more signal, called active from +8 up or from −8 down;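 further: recombinant parasite enzyme with a five histidine tag at its C terminus; test concentration not given here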
Dihydroorotate dehydrogenase (quinone), mitochondrial (Plasmodium falciparum (isolate 3D7)), sequence (Q08210 whole entry, looked up): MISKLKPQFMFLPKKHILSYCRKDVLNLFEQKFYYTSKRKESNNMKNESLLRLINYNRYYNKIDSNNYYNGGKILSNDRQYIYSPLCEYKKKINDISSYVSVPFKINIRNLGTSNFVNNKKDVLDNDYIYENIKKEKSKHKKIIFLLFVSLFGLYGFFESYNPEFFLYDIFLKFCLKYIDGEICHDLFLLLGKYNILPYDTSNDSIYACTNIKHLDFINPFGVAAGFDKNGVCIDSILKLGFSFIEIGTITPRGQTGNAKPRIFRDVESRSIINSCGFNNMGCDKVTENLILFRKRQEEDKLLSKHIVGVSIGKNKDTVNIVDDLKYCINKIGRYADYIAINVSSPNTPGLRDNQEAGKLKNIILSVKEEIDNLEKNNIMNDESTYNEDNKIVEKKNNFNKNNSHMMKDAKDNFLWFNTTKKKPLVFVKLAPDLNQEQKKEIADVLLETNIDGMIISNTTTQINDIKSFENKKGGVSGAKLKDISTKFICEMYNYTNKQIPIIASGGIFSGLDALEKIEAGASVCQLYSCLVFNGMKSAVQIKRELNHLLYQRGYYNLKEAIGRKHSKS

[15] = P. aeruginosa biofilm formation inhibitors, primary screen, strain PAO1, LB-PBS medium, absorbance 600 nm (AID 1176); further: test concentration not given here; conditions: P. aeruginosa PAO1 growth/biofilm, A600, 12 h; higher = more signal
[16] = S. cerevisiae RM11-1a growth modifiers, primary screen, strain RM11-1a, OD600, basal, 24 h (AID 1177); conditions: OD600, 24 h, higher = more signal, called active from +8 up or from −8 down;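 further: cultures grown under basal conditions with no added stressor; test concentration not given here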
[17] = E. coli acrAB mutant growth effects, primary screen, E. coli filamentation inducers, strain DRC39, OD650, 24 h (AID 1178); conditions: higher = more signal, called active from +8 up or from −8 down;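 further: growth measured as culture turbidity by optical density at 650 nm; test concentration not given here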
[18] = E. coli acrAB mutant growth effects, primary screen, E. coli filamentation inducers, strain DRC39, OD650, 48 h (AID 1179);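 further: screen aims at cell division blockers that make cells filament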; conditions: E. coli DRC39 delta-acrAB growth, higher = more signal, called active from +8 up or from −8 down
[19] = RPMI8226 myeloma cell viability, profiling panel, resazurin fluorescence, basal, 24 h, PK04 Diversity Set (AID 1180); conditions: higher = more signal;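 further: RPMI8826 multiple myeloma cell line at 5000 cells per well; test concentration not given here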
[20] = target: E3 ubiquitin-protein ligase XIAP (Homo sapiens) (UniProt P98170); test: XIAP binders, primary screen, biophysical, small-molecule microarray, fluorescence 635 nm (AID 1181); conditions: small-molecule microarray binding, higher = more signal;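 further: score merges 667 nm emission and signal to noise over triplicate slides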
E3 ubiquitin-protein ligase XIAP (Homo sapiens), sequence (P98170 whole entry, looked up): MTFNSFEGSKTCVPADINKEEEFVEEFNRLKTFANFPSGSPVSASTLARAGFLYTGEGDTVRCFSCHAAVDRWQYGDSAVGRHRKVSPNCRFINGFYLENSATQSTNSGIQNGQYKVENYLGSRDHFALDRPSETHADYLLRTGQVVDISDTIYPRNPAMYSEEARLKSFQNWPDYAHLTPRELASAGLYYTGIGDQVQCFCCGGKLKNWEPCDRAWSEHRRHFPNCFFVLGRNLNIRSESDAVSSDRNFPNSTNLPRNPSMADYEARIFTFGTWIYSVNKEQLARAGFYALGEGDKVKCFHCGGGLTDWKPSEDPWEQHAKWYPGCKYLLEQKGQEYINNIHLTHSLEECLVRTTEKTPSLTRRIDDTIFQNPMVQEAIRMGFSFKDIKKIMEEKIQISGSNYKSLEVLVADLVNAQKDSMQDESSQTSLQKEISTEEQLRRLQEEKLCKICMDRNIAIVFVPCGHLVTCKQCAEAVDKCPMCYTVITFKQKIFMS

Row | Structure (SMILES) | z-score [1] | z-score [2] | z-score [3] | z-score [4] | z-score [5] | z-score [6] | z-score [7] | z-score [8] | z-score [9] | z-score [10] | z-score [11] | z-score [12] | z-score [13] | composite z-score [14] | z-score [15] | z-score [16] | z-score [17] | z-score [18] | z-score [19] | composite z-score [20]
1 | COC(=O)[C@@]1(Cc2ccccc2N=[N+]=[N-])N=C(c2ccc(OCCCO)cc2)O[C@H]1c1ccccc1 | -2.99 | -0.421 | -5.47 | -3.58 | -3.93 | -3.13 | -0.138 (inactive) | -1.06 | -2.9 | -2.88 (inactive) | -4.36 | -0.642 (inactive) | -7.63 (inactive) | 1.66 (inactive) | 0.77 (inactive) | 1.76 (inactive) | 0.044 (inactive) | -1.12 (inactive) | -7.12 | 0.0472
2 | COC(=O)[C@@]1(Cc2ccc(OC)cc2)[C@H]2c3cc(C(=O)N(C)C)n(CCF)c3C[C@H]2CN1C(=O)c1ccccc1 | -0.444 | -0.228 | -0.0897 | 0.841 | -0.111 | 1.49 | 0.454 (inactive) | -0.339 | -1.55 | -0.391 (inactive) | 0.586 | 2 (inactive) | -0.386 (inactive) | 0.343 (inactive) | -0.278 (inactive) | 0.177 (inactive) | 0.471 (inactive) | -0.143 (inactive) | -0.102 | -0.0592
3 | COCCOC(=O)N1C(=O)[C@@]2(c3ccccc31)[C@H](c1ccccc1OCCO)N1[C@H](c3ccccc3)[C@H](c3ccccc3)OC(=O)[C@H]1[C@@H]2C(=O)N1CCc2cc(OC)c(OC)cc2C1 | -0.322 | 1.09 | -0.628 | -1.87 | -1.49 | 0.822 | 0.977 (inactive) | -0.337 | -0.582 | -0.395 (inactive) | -0.413 | 1.99 (inactive) | 0.181 (inactive) | 0.301 (inactive) | 1.96 (inactive) | 3.06 (inactive) | -1.29 (inactive) | -1.3 (inactive) | 0.186 | -0.146
4 | COc1ccc(C(=O)Nc2ccc(CN3C(=O)[C@@]4(O[C@@H](CC(=O)N5Cc6ccccc6C[C@H]5CO)[C@H]([Si](C)(C)c5ccc(OC)cc5)[C@H]4C)c4ccccc43)cc2)cc1 | -0.0018 | 0.844 | -0.856 | -1.84 | -0.881 | 0.489 | 0.749 (inactive) | -0.957 | -1.05 | 0.143 (inactive) | 0.473 | -0.273 (inactive) | -1.66 (inactive) | -3.48 (inactive) | 0.896 (inactive) | 1.23 (inactive) | 0.704 (inactive) | 0.241 (inactive) | -1.04 | -0.127
5 | C[N+](C)(C)CCCC[C@@H]1NC(=O)[C@H]2C[C@@H](C(=O)NCCCCCCN)[C@@H](c3cccc(OCCO)c3)N2C1=O | -0.535 | 0.875 | -0.997 | 0.179 | 1.07 | -1.01 | -0.547 (inactive) | -0.0252 | -0.154 | -0.871 (inactive) | -2.69 | -0.707 (inactive) | 0.45 (inactive) | -0.114 (inactive) | 1.18 (inactive) | -0.0241 (inactive) | -0.678 (inactive) | -1.35 (inactive) | 0.652 | 0.194
6 | COC(=O)c1c(CC[C@@H](CO)NC(=O)N[C@@H](C)Cn2cc(C3(O)CCCC3)nn2)oc(C(C)=O)c1C(=O)OC | 0.329 | 1.45 | -0.299 | -2.1 | -0.371 | -0.428 | 1.04 (inactive) | -0.357 | 0.932 | -0.514 (inactive) | -1.1 | -0.724 (inactive) | -0.345 (inactive) | -3.31 (inactive) | 0.0793 (inactive) | -0.429 (inactive) | -0.0257 (inactive) | -0.687 (inactive) | -0.88 | -0.184
7 | O=C(O)[C@]1(CCS(=O)(=O)c2ccccc2)N=C(c2ccc(OCCCO)cc2)O[C@@H]1c1ccccc1 | 0.195 | 0.103 | 0.296 | -1.2 | 1.18 | -0.509 | -0.372 (inactive) | -0.928 | 0.0474 | 0.704 (inactive) | 0.93 | -0.334 (inactive) | 0.716 (inactive) | -0.295 (inactive) | -1.3 (inactive) | -0.707 (inactive) | 1.92 (inactive) | 0.815 (inactive) | 0.314 | -0.0988
8 | COCC(=C=CC[C@@H](O)c1ccccc1OCCO)C[C@@H](O)COCc1ccccc1 | 1.94 | 1.04 | 1.13 | 0.338 | 0.801 | 1.32 | 0.54 (inactive) | -0.719 | 1.59 | 1.84 (inactive) | 0.905 | -0.413 (inactive) | 1.26 (inactive) | -1.47 (inactive) | 0.191 (inactive) | -2.04 (inactive) | 2.4 (inactive) | 1.6 (inactive) | 0.935 | 0.145
9 | COc1cc(C(O)C2C=CC3C(=O)NC(=O)C3N2Nc2ccc(Cl)cc2Cl)cc(OC)c1OC (stereo not given) | -0.797 | 0.349 | -0.751 | 0.192 | -1.44 | -0.359 | -1.63 (inactive) | -0.82 | 0.483 | -0.315 (inactive) | -0.925 | -12.7 (active) | -0.679 (inactive) | 0.0871 (inactive) | 0.683 (inactive) | 0.1 (inactive) | -0.305 (inactive) | -0.425 (inactive) | -0.933 | 0.0454

Reference: PubChem BioAssay
